Most compounds without a hit are left out; they make up all but 3.6% or so of the library.
Wnt act: Wnt/beta-catenin pathway activation; Wnt/beta-catenin reporter cell assay, activator, plate reader; activation, % at 9.35 µM; hit rate 1.2% among 300,000; AID 743398; in the data active means activation above about 30%, passing the limit was not always enough; inconclusive means no clear call, values can overlap the other calls;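 further: 0% = neutral control wells and 100% = positive control wells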
PHOSPHO1 block: PHOSPHO1 (human) inhibition. inhibition, % at 13.3 µM. recombinant PHOSPHO1, absorbance phosphatase assay. hit rate 1.1% among 290,000; in the data active means inhibition above about 60%
MITF act: MITF TRPM1 promoter activation in melanoma cells | hit rate 0.75% among 300,000 | SK-MEL-5 TRPM1-promoter luciferase, 24 h; % of positive control, neutral wells = 0 | activation, % at 12.5 µM;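 active means mean activation of at least 80% with every replicate also reaching 80%; inconclusive means mean reaches 80% but some replicate falls short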;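 further: 0% = neutral control wells and 100% = parthenolide positive control wells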
APOBEC3A inh: human APOBEC3A DNA deaminase inhibition. recombinant A3A, FAM/TAMRA ssDNA deamination fluorescence. inhibition, % at 20 µM. hit rate 0.41% among 330,000. AID 493011;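 active means at least 40% inhibition at 20 µM here, with at most 30% in a related deaminase screen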;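 further: plate controls were A3A with DMSO for no effect and wells lacking A3A enzyme for full effect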
Target sequence (P31941 whole entry, looked up): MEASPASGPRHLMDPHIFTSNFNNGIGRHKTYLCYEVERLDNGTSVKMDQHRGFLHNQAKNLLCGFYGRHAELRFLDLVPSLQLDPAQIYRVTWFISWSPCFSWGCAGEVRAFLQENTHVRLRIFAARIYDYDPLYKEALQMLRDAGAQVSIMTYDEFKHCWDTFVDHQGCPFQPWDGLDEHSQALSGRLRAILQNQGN
esBAF inh: blocks esBAF chromatin remodeling in mouse ES cells; Bmi1-luciferase knock-in reporter, 24 h; 100% = twice the neutral-well signal; reporter increase, % at 12.5 µM; hit rate 2% among 350,000; in the data active means activation above about 40%; inconclusive means no clear call, values can overlap the other calls;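 further: 0% = median of the plate's neutral control wells and 100% = double that signal; a rise in the Bmi1 reporter signal indicates esBAF inhibition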
APOBEC3G inh: inhibitors of human APOBEC3G DNA deaminase. hit rate 0.28% among 330,000. AID 493012. inhibition, % at 20 µM. recombinant A3G, ssDNA deamination FAM/TAMRA fluorescence;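 active means inhibition of at least 40% at 20 µM, with no more than 30% in the related APOBEC3A deaminase screen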;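 further: plate controls were DMSO wells with A3G for no effect and wells lacking A3G enzyme for full effect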
Target sequence (Q9HC16 whole entry, looked up): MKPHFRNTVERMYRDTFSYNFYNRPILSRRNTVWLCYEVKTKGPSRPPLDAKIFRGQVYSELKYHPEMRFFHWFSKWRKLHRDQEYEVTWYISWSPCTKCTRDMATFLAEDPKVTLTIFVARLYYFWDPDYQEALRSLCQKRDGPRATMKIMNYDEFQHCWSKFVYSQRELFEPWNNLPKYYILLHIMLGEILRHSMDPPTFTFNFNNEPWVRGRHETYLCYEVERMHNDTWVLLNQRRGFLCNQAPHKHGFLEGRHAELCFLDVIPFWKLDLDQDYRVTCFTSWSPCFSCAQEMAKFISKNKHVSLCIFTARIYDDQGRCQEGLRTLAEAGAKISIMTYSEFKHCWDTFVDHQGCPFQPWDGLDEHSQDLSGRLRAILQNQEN
* marks the source's active call; other numbers are inactive results; ? = inconclusive; · = no result shown.

SMILES | Wnt act | PHOSPHO1 block | MITF act | APOBEC3A inh | esBAF inh | APOBEC3G inh
C[C@H]1CN([C@@H](C)CO)C(=O)c2c(c3ccccc3n2C)-c2ccccc2CO[C@@H]1CN(C)C(=O)CCC(F)(F)F | · | · | · | · | 9 | ·
CCOc1ccc(NC(=O)c2nsc(Cl)c2Cl)cc1 | 54* | 41 | 67 | -4 | 38 | 2
Cc1cc(O)c(C(=O)/C=C/c2ccc(C(C)C)cc2)c(=O)o1 | 39* | 31 | 9 | -4 | 24 | -12
O=C(/C=C/c1ccc(OC2CSC2)cc1)c1ccccc1 | 39* | 19 | 58 | 2 | ? | -2
Cc1cc(N/N=C/c2ccc3c(c2)OCO3)nc2ccccc12 | -1 | 43 | 98* | -4 | · | -4
COc1ccc(NC(=O)Nc2ccc3c(c2)CC(=O)N([C@@H](C)CO)C[C@H](C)[C@@H](CN(C)C(=O)NC(C)C)O3)cc1 | · | · | · | · | 5 | ·
CN(C)c1ccc(/C=N/NC(=O)c2ccn(C)n2)cc1 | 34* | 34 | 44 | -2 | · | -1
NC(=O)c1ccsc1NC(=O)c1cc(=O)c2ccccc2o1 | 22 | 4 | 130* | 5 | ? | -8
CN(C)Cc1cn(CC[C@H]2CC[C@H](NC(=O)Nc3ccc4c(c3)OCO4)[C@H](CO)O2)nn1 | · | · | · | · | 2 | ·
Cc1snc(SCC(=O)c2ccc(F)cc2)c1C#N | 12 | -90 | 55 | -3 | · | -5
CC(C)(C)c1ccc(C(=O)Nc2ccc(F)cc2)s1 | 5 | 32 | 91* | -1 | · | -5
Fc1ccccc1CSCc1nc2ccccc2[nH]1 | 2 | 33 | 90* | 1 | 64* | -4
Cc1ccnc(N(C(=O)c2cccs2)C(=O)c2cccs2)c1 | ? | 10 | 30 | -3 | 8 | -2
O=C(N[C@H]1CC1c1ccccc1)c1ccc([N+](=O)[O-])cc1 (stereo not given in full) | 35* | 24 | 74 | -5 | · | 2
COc1cnn(-c2ccc(Br)cc2)c(=O)c1SCc1ccccc1 | -1 | 12 | 27 | -2 | · | -5
Cc1ccc2nc(SCC(=O)c3c[nH]c4ccccc34)[nH]c2c1 | -1 | 39 | -8 | 1 | 5 | -5
Oc1ccccc1C=NC(c1ccccc1)C(O)c1ccccc1 (stereo not given) | · | 5 | 7 | -3 | · | -5
O=C(O)CN1C(=O)/C(=C\c2cccc(OC(=O)c3ccco3)c2)SC1=S | -2 | -13 | 8 | -2 | -7 | -6
Cc1ccc(C(=O)CSc2ccccn2)cc1 | · | 83* | 65 | -2 | 49* | -6
O=C(C[n+]1ccc2ccccc2c1)c1cccc2ccccc12 | -7 | 4 | -17 | 8 | · | -4
COc1ccc2nc(NC(=O)CCNC(=O)c3ccco3)sc2c1 | 42* | · | 110* | -3 | 45* | -5
FC(F)(F)c1cccc(Cc2noc(CN3CCCC(OCc4ccccn4)C3)n2)c1 (stereo not given) | -3 | 64* | -8 | -3 | · | -2
CCOC(=O)N[C@@H](CC(C)C)C(=O)N1CCC[C@H]1C(=O)NCc1ccccc1 | -1 | · | · | · | · | ·
CC(C)NC(=O)N1[C@H](CO)[C@@H](c2ccccc2)[C@@H]1CN(C)C(=O)c1ccccc1 | · | · | · | · | 1 | ·
C[C@@H]1CN([C@@H](C)CO)C(=O)c2cc(NC(=O)Cc3cn(C)c4ccccc34)ccc2O[C@H]1CN(C)S(=O)(=O)c1cn(C)cn1 | · | · | · | · | -3 | ·
SMILES | Wnt act | PHOSPHO1 block | MITF act | APOBEC3A inh | esBAF inh | APOBEC3G inh
Cc1ccc(C)c(OCC(=O)Nc2cccc(C(=O)O)c2)c1C | 37* | 3 | · | 0 | ? | -4
COc1ccc(-c2csc(-c3cccnc3)n2)cc1C | 10 | 16 | 76 | 2 | 51* | 1
Cc1nc(-c2ccccc2)sc1C(N)=O | · | 5 | 23 | -1 | 7 | -2
O=C(Nc1cc2c(cc1Cl)OCCCO2)c1ccccc1 | 11 | -4 | 60 | 2 | 57* | -3
O=C(c1cccnc1)N1C[C@H]2[C@@H](c3ccccc31)[C@@H](CO)N2C(=O)C1CC1 | · | · | · | · | -2 | ·
Cc1ccc2oc(-c3cccc(NC(=O)c4ccc(Br)o4)c3)nc2c1 | · | 5 | 17 | 2 | 65* | 1
Cc1cc(C)nc(N/N=C/c2cc3c(cc2[N+](=O)[O-])OCO3)n1 | 56* | 4 | -10 | 3 | · | 0
Cc1oc(-c2ccccc2F)nc1CSCC(=O)NC1CC1 | -3 | 75* | -5 | -6 | · | -3
CCOC(=O)N1CCN(C(=O)CSc2ncnc3sccc23)CC1 | -3 | · | 1 | 1 | 8 | -4
O=C(CSc1nnc(C2CCCCC2)n1Cc1ccccc1)NCc1ccco1 | -7 | 76* | -3 | 5 | -4 | 2
CCC(=O)Nc1ccc2c(c1)OC[C@@H](C)N(CC1CC1)C[C@@H](C)[C@@H](OC)CN(C)C2=O | · | · | · | · | -4 | ·
Cc1ccc(S(=O)(=O)N(C)C[C@H]2OCCCC[C@@H](C)Oc3ccc(NC(=O)Nc4ccccc4)cc3C(=O)N([C@@H](C)CO)C[C@@H]2C)cc1 | · | · | · | · | -1 | ·
CN(CC(=O)Nc1cccc(F)c1)C(=O)c1sc2ccccc2c1Cl | -5 | · | 16 | 1 | 62* | 1
C[C@@H]1CN([C@@H](C)CO)C(=O)c2cc(NC(=O)Nc3ccc(C(F)(F)F)cc3)ccc2O[C@@H](C)CCCCO[C@@H]1CN(C)S(=O)(=O)c1cn(C)cn1 | · | · | · | · | 5 | ·
COc1ccc(CN(C)C[C@@H]2Oc3ccc(NS(C)(=O)=O)cc3C(=O)N([C@H](C)CO)C[C@H]2C)cc1 | · | · | · | · | -2 | ·
CCOC(=O)c1ccc2c(c1)n(CC)c(/C=C/Nc1ccccc1)[n+]2CC | -13 | -126 | -3 | 32 | 2 | 8
O=C1Nc2ccccc2/C1=C/c1cnc(-c2ccccc2)[nH]1 | 41* | -1 | · | 1 | ? | -8
CC1CCN(c2ccc(NC(=O)c3ccc(Br)o3)cc2)CC1 | ? | 22 | 79 | -5 | 56* | -10
c1ccc(Cc2c[nH]c3ccccc23)cc1 | 1 | 4 | · | -5 | -7 | -1
CC(=O)c1ccc(Nc2nc(N3CCOCC3)nc(N3CCOCC3)n2)cc1 | -2 | 40 | 28 | -4 | 44* | -4
CC(C)c1ccc(NC(=O)COc2ccccc2)cc1 | -2 | -21 | 66 | -4 | 79* | -34
CC1CCCN(c2nc3ccccc3nc2C(C#N)S(=O)(=O)c2cccs2)C1 (stereo not given) | · | 102* | 7 | -1 | 2 | -1
Cc1ccc(NC(=O)c2ccc3nc[nH]c3c2)cc1C | 9 | 2 | 66 | 13 | 88* | 0
Nc1cnc(Nc2ccc(Br)cc2)nc1N | 2 | 56 | 72 | 0 | 53* | -4
S=c1[nH]nc(-c2cc(-c3ccccc3)n[nH]2)n1/N=C/C=C/c1ccco1 | 11 | 23 | · | 40 | · | 51
Cc1ccc(CNc2ccc3c(c2)ncn3C(C)C)cc1 | 0 | 22 | 89* | -6 | 68* | -7
